Compounds with a hit are over-represented: about 3.5% of the library has one in this group of screens.
eIF4E-4G inh: blocks eIF4E binding to eIF4G; P63073+Q04637; TR-FRET eIF4E-eIF4GI(517-606) binding, 2 h; inhibition, % at 21.7 µM; 0.37% of 220,000 active; AID 782;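 active = inhibition above about 30%, limit read from the data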
Hck Nef HTS: inhibitors of human Hck kinase activated by Nef; P08631; Recombinant Hck-YEEI plus Nef, Z-Lyte FRET kinase assay; inhibition, % at 20 µM; 0.68% of 220,000 active; AID 463187;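 active = Hck-Nef kinase inhibition above about 50%, limit read from the data; inactive = inhibition below that limit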
Mcl1 Noxa PPI: Mcl-1/Noxa interaction inhibition | Q07820 | TR-FRET Mcl-1/Noxa peptide binding, 2 h | inhibition, % at 21.7 µM | 1.5% of 220,000 active;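 active = compounds that cut the protein-peptide binding signal by more than 50% relative to plate controls in a single-dose test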;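 note: His-tagged Mcl-1 with rhodamine Noxa BH3 peptide and terbium anti-His antibody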
Mcl-1 Bim block: inhibitors of Bim-Mcl-1 interaction, human; Q07820; Bead-based flow cytometry, Bim peptide-Mcl-1 binding; inhibition, % at 10 µM; 0.1% of 190,000 active; in the data active = inhibition above about 40%
Mcl1-Bid inh: disrupts binding of human Mcl-1 to Bid peptide; Q07820; TR-FRET Mcl-1/Bid-Dy647 peptide binding, 1536-well; inhibition, % at 21.7 µM; 0.97% of 220,000 active; AID 1021;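 active = compounds that cut the binding signal by more than half at the single screening dose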;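 note: His-tagged Mcl-1 with europium anti-His antibody binding Bid BH3 peptide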
14-3-3 Bad inh: disrupts binding of bovine 14-3-3 zeta to phospho-Bad peptide. 0.71% of 220,000 active. P63103. inhibition, % at 21.7 µM. TR-FRET 14-3-3zeta/Dy647-pBad peptide displacement, 1 h;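 active = inhibition above about 70%, limit read from the data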
Hck-Nef confirm: confirmation of Hck-Nef kinase inhibitors; AID 463188; calls only at 10 µM; Recombinant Hck-YEEI:Nef, Z-Lyte FRET kinase assay; 28% of 1,300 active; shares compounds with Hck Nef HTS;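 active = average inhibition of at least 50%, with Z-scores no higher than 3 in both the phospho-tyrosine peptide and fluorescence counterscreens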
Of the large screens only hits and unclear results are named; the others gave an inactive call (follow-up assays come after a bar, where shown).

Cc1ccc(C)n1-c1cc([N+](=O)[O-])ccc1-n1ccnc1	none (no result: Mcl-1 Bim block)
O=C(N/N=C/c1coc2ccccc2c1=O)c1ccccc1	Hck Nef HTS 87 | Hck-Nef confirm inactive
N#CCC(=O)N/N=C/c1coc2ccccc2c1=O	Hck Nef HTS 81 (no result: Mcl-1 Bim block) | Hck-Nef confirm active
CCOc1ccc(C(=O)Nc2ccc(-c3nc4ccccc4[nH]3)cc2)cc1[N+](=O)[O-]	Hck Nef HTS 77.6, Mcl1 Noxa PPI 58.1, Mcl1-Bid inh 55.2 | Hck-Nef confirm active
Oc1cc2c(cc1C(c1ccc(Br)cc1)N1CCCC1)OCO2 (stereo not drawn)	eIF4E-4G inh 43.6, Hck Nef HTS 73.2, Mcl1 Noxa PPI 81.5, Mcl1-Bid inh 89.7 | Hck-Nef confirm inactive
CCN(CC)CCn1c(NCc2ccccn2)nc2ccccc21	Mcl1-Bid inh 85, 14-3-3 Bad inh 77
O=C1/C(=C/c2ccco2)SC(=S)N1c1cccnc1	eIF4E-4G inh 55.2, Hck Nef HTS 90.4, Mcl1 Noxa PPI 94.1, 14-3-3 Bad inh 85.0 (no result: Mcl-1 Bim block) | Hck-Nef confirm inactive
CCn1nc(C)c(NC(=O)/C=C/c2ccc(OC)c(COc3ccc(Cl)cc3Br)c2)c1C	Hck Nef HTS 98.7, Mcl1-Bid inh 64.0, 14-3-3 Bad inh 76.9 | Hck-Nef confirm inactive
CC(CCc1ccccc1)NC(=O)c1cccs1 (stereo not drawn)	none
CCN1CCN(Cc2ccc(NC(=O)c3ccc(C)c(NC(=O)c4nccnc4N)c3)cc2C(F)(F)F)CC1	Hck Nef HTS 55.6 (no result: Mcl-1 Bim block) | Hck-Nef confirm inactive
Cc1ccc(S(=O)(=O)/C(C#N)=C/c2c(N3CCC(C(N)=O)CC3)nc3ccccn3c2=O)cc1	none
CC(=O)N=c1c(C#N)cc2c(=O)n3cccc(C)c3nc2n1Cc1ccco1	Hck Nef HTS 165.4 (no result: Mcl-1 Bim block) | Hck-Nef confirm inactive
COc1ccc(C(=O)Cc2cc(OC)c(OC)cc2C(=O)c2ccccc2F)cc1OC	none
CCCC1C2C(=O)N(c3cccc(C)c3)C(=O)C2ON1c1ccccc1 (stereo not drawn)	none (no result: Mcl-1 Bim block)
Cn1c(=O)c2[nH]c(-c3ccccc3O)nc2n(C)c1=O	Mcl1 Noxa PPI 59
Oc1ccc(Br)cc1-c1cc(-c2ccccc2)n[nH]1	none
COCCNC(=O)/C(C#N)=C1\N=C(N)c2ccccc21	Hck Nef HTS 53.4 | Hck-Nef confirm inactive
NN1C(=O)/C(=C\c2ccco2)SC1=S	Hck Nef HTS 77.7 (no result: Mcl-1 Bim block) | Hck-Nef confirm inactive
C=CCOC(=O)C1=C(C)NC(SCC(=O)NC(=O)OCC)=C(C#N)C1c1cccnc1 (stereo not drawn)	Hck Nef HTS 50.2 | Hck-Nef confirm inactive
O=c1c(/C=N/Nc2ccccc2)c(Sc2nnnn2-c2ccccc2)nc2ccccn12	none
COc1ccccc1N1C(=N)S/C(=C\c2ccc(-c3ccccc3C(=O)O)o2)C1=O	Hck Nef HTS 59.9, Mcl1 Noxa PPI 52.5 | Hck-Nef confirm active
O=C(Nc1cccc(-c2nc3cccnc3s2)c1)c1ccc(Cl)nc1	Hck Nef HTS 87 (no result: Mcl-1 Bim block) | Hck-Nef confirm inactive
CCC(C(=O)c1ccc2ncccc2c1)c1ccccc1 (stereo not drawn)	none
O=C(c1cnn(C(=O)COc2ccccc2F)c1)c1cc(F)ccc1O	Hck Nef HTS 75.3 (no result: Mcl-1 Bim block) | Hck-Nef confirm active
O=C(CSc1nc(Cc2ccccc2)nc2ccccc12)Nc1ccc2c(c1)OCCO2	Mcl1-Bid inh 58
Cc1ccc(C)c(S(=O)(=O)Nc2ccccc2C(=O)Nc2ccc(S(=O)(=O)Nc3ncccn3)cc2)c1	none
COc1ccc(C2C(C(=O)N3CCCCC3)CC(=O)N2c2ccc(OC)cc2)cc1 (stereo not drawn)	none
CCc1c(C)nc(SCC(=O)N2CCN(c3ccccc3OC)CC2)[nH]c1=O	none
CCC/C=N/NC(=O)c1cccc(Br)c1	Hck Nef HTS 119.4 | Hck-Nef confirm inactive
O=C(C(c1ccccc1)c1ccccc1)N1CCN(c2ccccn2)CC1	none
O=C(NNC(=S)NC1CCCCC1)c1ccc2c(c1)OCO2	none
Cc1nc2ccccc2nc(=O)c1NNc1ccccc1	Hck Nef HTS 101 | Hck-Nef confirm active
O=C(Nc1cccnc1)OC1CCCC1	none
O=C(Nc1cccc(-c2nc3cccnc3s2)c1)C1c2ccccc2Oc2ccccc21	eIF4E-4G inh 34, Hck Nef HTS 102, 14-3-3 Bad inh 91 | Hck-Nef confirm active
Cc1cc2c(s1)c1cnn(CC(=O)NCCc3ccccc3)c(=O)c1n2C	Hck Nef HTS 76 | Hck-Nef confirm inactive
CNC(=S)N(CCc1ccc(S(N)(=O)=O)cc1)C1CC(=O)N(c2ccccc2F)C1=O (stereo not drawn)	Mcl1-Bid inh 60.9, 14-3-3 Bad inh 79.4
O=C(OCCN=C1NS(=O)(=O)c2ccccc21)c1ccco1	none
NS(=O)(=O)c1cccc(NC(=O)COC(=O)CN2C(=O)C3CC=CCC3C2=O)c1 (stereo not drawn)	none
Cc1ccc(S(=O)(=O)c2cc3c(=O)n4ccccc4nc3n(CC3CCCO3)c2=N)cc1 (stereo not drawn)	none (no result: eIF4E-4G inh, Mcl1 Noxa PPI, Mcl-1 Bim block, Mcl1-Bid inh, 14-3-3 Bad inh)
O=C(Cn1c2ccc(F)cc2c2nc3n(c(=O)c21)CCS3)Nc1ccccc1C(F)(F)F	Hck Nef HTS 89.2, 14-3-3 Bad inh 81.1 | Hck-Nef confirm inactive
O=C(Nc1nc2ccsc2c(=O)s1)c1ccco1	Hck Nef HTS 64.7 (no result: Mcl-1 Bim block) | Hck-Nef confirm inactive
N=C1S/C(=C\c2ccc(-c3ccccc3C(=O)O)o2)C(=O)N1c1ccc2c(c1)OCO2	Hck Nef HTS 85.4, Mcl1 Noxa PPI 59.5 | Hck-Nef confirm active
CCOc1ccccc1C(=O)Nc1ccc2nc(N3CCN(c4ncccn4)CC3)cc(C)c2c1	Hck Nef HTS 63.8 (no result: eIF4E-4G inh, Mcl1 Noxa PPI, Mcl-1 Bim block, Mcl1-Bid inh, 14-3-3 Bad inh) | Hck-Nef confirm active
Cc1nc2ccccc2nc1OCc1ccccc1	none
CCOC(=O)C1CCN(C(=O)c2ccccc2NS(=O)(=O)c2ccc(F)cc2)CC1	none
COc1cc(/C=N/N(C)C)cc(Br)c1O	none (no result: Mcl-1 Bim block)
CC(C)S(=O)(=O)c1csc(NC(=O)Nc2cccc([N+](=O)[O-])c2)c1Cl	none (no result: Mcl-1 Bim block)
CCOC(=O)c1ccc(NC(=O)COc2ccc(S(=O)(=O)NC(C)CC)cc2)cc1 (stereo not drawn)	none
CCCc1nc2ccccc2c(C(=O)O)c1CC	none
N#Cc1cc2c(=O)n3ccccc3nc2n(CCCn2ccnc2)c1=N	Hck Nef HTS 55.4 (no result: eIF4E-4G inh, Mcl1 Noxa PPI, Mcl1-Bid inh, 14-3-3 Bad inh) | Hck-Nef confirm inactive
O=C(Cn1c(O)c(/C=C2\C=Nc3ccc(Br)cc32)sc1=O)N1CCCC1	Hck Nef HTS 76.2 | Hck-Nef confirm inactive
